Measured values as given in PubChem BioAssay (NCI).
About 83,000 compounds went through this panel and 20% of them were active in at least one assay; those are over-represented in the sample as a whole.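 The test compound was applied at a single concentration to cells in 96-well plates for 48 hours, and percent growth was recorded.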 Values without a mark were called inactive. The source made the active and inactive calls. Rule for the calls: active = growth percent below 10; inactive = the rest.

Legend:
Assay in all cases: NCI-60 one-dose screen, 48 h (100 = growth as untreated, 0 = no growth, -100 = all killed)
Conditions in all cases: 10 µM unless noted
SK-MEL-2 melanoma = tested on: SK-MEL-2 melanoma
EKVX NSCLC = tested on: EKVX NSCLC
SN12C renal = tested on: SN12C renal
UO-31 renal = tested on: UO-31 renal
TK-10 renal = tested on: TK-10 renal
ACHN renal = tested on: ACHN renal
CAKI-1 renal = tested on: CAKI-1 renal
A498 renal = tested on: A498 renal
MOLT-4 leukemia = tested on: MOLT-4 leukemia
CCRF-CEM leukemia = tested on: CCRF-CEM leukemia

SMILES | growth (SK-MEL-2 melanoma) | growth (EKVX NSCLC) | growth (SN12C renal) | growth (UO-31 renal) | growth (TK-10 renal) | growth (ACHN renal) | growth (CAKI-1 renal) | growth (A498 renal) | growth (MOLT-4 leukemia) | growth (CCRF-CEM leukemia)
O=C(Nc1ccc(Nc2ccncc2)cc1)c1ccc(C(=O)Nc2ccc(Nc3ccncc3)cc2)cc1 | 53.7% | 91.8% | 88.1% | 89.4% | 137% | 97.2% | 81.6% | 117% | 71.5% | –
Cc1ccc(/C=C/c2c(C(=O)/C=C/c3ccc(Cl)cc3)c(C)nc3ccccc23)cc1 | 8.94% (active) | 17.6% | -49.2% (active) | -74.7% (active) | 26.5% | -64.6% (active) | -4.17% (active) | -16.1% (active) | 0.928% (active) | 4.53% (active)
O=C1/C(=C\c2c[nH]c3ccccc23)c2ccccc2N1c1c(Cl)cccc1Cl | 15.8% | -5.29% (active) | -29.6% (active) | 20.7% | -29.4% (active) | 3.26% (active) | -38.6% (active) | 19.2% | -13.1% (active) | 11.6%
N=C1CCC(=N)c2c1c(O)c1ccccc1c2O | 117% | 82.1% | 105% | 101% | 127% | 87% | 56% | 100% | 81.1% | 98.4%
COC(=O)c1ccc(CSc2nnc(-c3c(C)nc4ccc(C)cn34)o2)cc1 | 105% | 102% | 99.2% | 85.9% | 113% | 98.3% | 92.9% | 93.5% | 94.4% | 106%
N#C/C(=C/C=C/c1cccc(Cl)c1)S(=O)c1ccccc1 (stereo unspecified) | -12.3% (active) | -56.3% (active) | -55.4% (active) | -65.6% (active) | -82.5% (active) | -82.6% (active) | -68.2% (active) | -69.9% (active) | -0.839% (active) | –
N=C(N)c1ccc(-c2ccc(-c3cncc4ccccc34)s2)s1 | 79.3% | -65.7% (active) | -63% (active) | -76.6% (active) | -93.5% (active) | -88.5% (active) | -91.4% (active) | 70.2% | -50.3% (active) | –
O=C(N/N=C/c1ccncc1)c1ccc(C(F)(F)F)nc1Nc1cccc(C(F)(F)F)c1 | -10.9% (active) | 18.4% | 37.7% | 8.19% (active) | 16.8% | 17.1% | 6.02% (active) | 35.3% | 6.05% (active) | –
C[C@H](NC(=O)[C@@H]1CSSC[C@@H](NC(=O)c2nc3ccccc3cc2O)C(=O)NCC(=O)N1C)c1ccccc1 | 62.2% | 42% | -17.7% (active) | 63.8% | 59.9% | 44.7% | 83.2% | 112% | -8.45% (active) | –
COc1ccc(C(=O)Nn2c(NCC(=O)N3c4ccccc4Sc4ccccc43)nnc2-c2ccc(O)cc2)cc1 | 108% | 108% | 94.7% | 98.1% | 109% | 103% | 107% | 90.2% | 110% | 110%
CC/C=C\CCC/C=C1/C(=O)C=C[C@@H]1C/C=C\CCCC(=O)O | 89.4% | 103% | 48.4% | 70.8% | 114% | 42.9% | 60.1% | 103% | 6.84% (active) | –
N=C1C(c2nc(-c3ccc(Br)cc3)cs2)=C(O)CN1CC1CCCO1 (stereo unspecified) | 89.8% | 98.7% | 111% | 20.8% | 135% | 88% | 90.4% | 96.4% | 70.3% | –
CCc1c2c(nc3ccc(OC(=O)OCc4ccc(B5OC(C)(C)C(C)(C)O5)cc4)cc13)-c1cc3c(c(=O)n1C2)COC(=O)[C@]3(O)CC | -30.5% (active) | 37.3% | -4.2% (active) | -72.1% (active) | 0.26% (active) | -53.6% (active) | -44.1% (active) | -65.1% (active) | 20.3% | –
COC(=O)c1c2c(c[n+]([O-])c1C)C(=O)C=CC2=O | 58.5% | 101% | 59.7% | 46.5% | 101% | 14.2% | 62.1% | 106% | -17.4% (active) | –
N#Cc1nc2c(S(=O)(=O)c3ccc(Cl)cc3)c(N)n(Nc3cccc(Cl)c3)c2nc1C#N | 121% | 33.3% | 56.8% | 63% | 36.3% | 67.7% | 88.5% | 49.2% | 49.5% | –
COc1ccc(OC)c(-c2c(C#N)c(-c3ccc(Cl)cc3)nc3c2c(-c2ccccc2)nn3-c2ccccc2)c1 | 102% | 102% | 95% | 81.4% | 103% | 102% | 67.9% | 113% | 86.1% | 98.8%
CCOC(=O)c1c2c(n3ccc(NC(=O)OC(C)(C)C)cc13)C(=O)c1ncccc1C2=O | 9.26% (active) | -39.8% (active) | -31% (active) | -76.4% (active) | 6.15% (active) | -41% (active) | -3.67% (active) | -0.0751% (active) | 7.38% (active) | –
Cc1ccc(/C=C/c2c(C(=O)/C=C/c3ccc(C(F)(F)F)cc3)c(C)nc3ccccc23)cc1 | -20% (active) | -31.6% (active) | -61.7% (active) | -98% (active) | -71.1% (active) | -100% (active) | -91.1% (active) | -80.8% (active) | -4.49% (active) | –
COc1cc(N=Nc2cc(Cc3ccc(N(C)C)cc3)c(N)cc2N(C)C)c2ncccc2c1 | 29.4% | 8.8% (active) | 31.2% | -12.6% (active) | 32.3% | -58.5% (active) | 13.5% | -8.31% (active) | -13.2% (active) | –
Cc1ccc(-c2cc(-c3cccnc3)[nH]c(=O)c2C#N)cc1 | 120% | 101% | 104% | 84.1% | 116% | 103% | 87% | 82.4% | 115% | 101%
Cn1cc(-c2csc(-c3cccc(F)c3)n2)c2cccnc21 | -51.7% [100 µM] (active) | 21.3% [100 µM] | -65% [100 µM] (active) | -27.7% [100 µM] (active) | -52.7% [100 µM] (active) | -31.8% [100 µM] (active) | -57.2% [100 µM] (active) | -84.2% [100 µM] (active) | 4.1% [100 µM] (active) | –
CN(C)CC1=NC2SC=C(c3ccccc3)C2C(=O)N1CC#N (stereo unspecified) | 104% | 95.9% | 109% | 13.2% | 95.3% | 104% | 97.5% | 103% | 82% | –
Cn1ccc2c(c1=O)C(=O)c1nccc3c1c-2nc1ccccc13 | 98.1% | 86.9% | 66.8% | 46.2% | 1.92% (active) | 21.3% | 61% | 87.6% | 34.5% | -12.8% (active)
NNC(=O)c1nc(N)n(-c2ccc(S(N)(=O)=O)cc2)n1 | 107% | 98.2% | 97.6% | 76.2% | 104% | 100% | 88% | 103% | 105% | –
CCN(CC)CCCNc1ccc(Nc2ccc(OC)cc2)cc1 | 108% | 81.1% | 92.3% | 48% | 88.2% | 94.1% | 84.5% | 55.3% | 32.7% | –
O=C(Nc1ccccc1-c1nc2ccccc2c(=O)[nH]1)c1cc2ccccc2[nH]1 | 96.4% | 78.9% | 94.7% | 63.6% | 111% | 86.7% | 81.8% | 119% | 95.6% | 97.4%
CC/C=C\C[C@H](O)C/C=C1/C(=O)C=C[C@@H]1C/C=C\CCCC(=O)OC | -2.28% (active) | 35.5% | -7.19% (active) | -75.1% (active) | -1.5% (active) | -57.5% (active) | -15.6% (active) | 103% | -6.76% (active) | –
COc1cc(N2C(=O)c3nccnc3C2=O)cc(OC)c1OC | 95.5% | 104% | 94.1% | 87.5% | 100% | 112% | 97.3% | 87.2% | 94.5% | –
